Reference: PubChem BioAssay AID1159580 (chemical genetic matrix, 2015)
In all, about 5,500 compounds went through this assay and about 2,000 (36%) were called active. Another 18% or so got no clear call; they are omitted. Cut-off read from the data, not from the text of the source: active = normalized growth mostly below about 0.91 (no sharp cut-off); inconclusive = no clear call, values can overlap the other calls; inactive = mostly above about 0.92. Some of the results follow.

Experiment: chemical genetic growth profiling, strain panel (AID 1159580);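 note: tested at 20 µM; growth read once vehicle control cultures reached saturation at 30 °C; 1 = growth at the plate median or of vehicle wells; lower values mean less growth of the strain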
Conditions: S. cerevisiae deletion strains, growth OD

Measured: normalized growth

NC(=O)CI
inactive: locus YAL013W, strain DEP1, stronger effect = lower value 0.951 | locus YAL040C, strain CLN3, stronger effect = lower value 0.968 | locus YCL061C, strain MRC1 (second series), stronger effect = lower value 0.98 | locus YDR363W, strain ESC2, stronger effect = lower value 0.988 | locus YER002W, strain NOP16, stronger effect = lower value 0.949 | locus YGR229C, strain SMI1, stronger effect = lower value 0.942 | locus YJR075W, strain HOC1, stronger effect = lower value 0.966 | locus YNL175C, strain NOP13, stronger effect = lower value 0.947 | locus YNL197C, strain WHI3, stronger effect = lower value 0.936 | locus YNL224C, strain SQS1, stronger effect = lower value 0.972 | locus YPL055C, strain LGE1, stronger effect = lower value 0.956 | locus YPL241C, strain CIN2, stronger effect = lower value 0.966
active: locus YGR078C, strain PAC10, stronger effect = lower value 0.907 | locus YOR083W, strain WHI5 (second series), stronger effect = lower value 0.792
